# Results reported in ChEMBL document CHEMBL3433997, “St. Jude Leishmania screening dataset” (2016).
# Key:
# Assay type in all cases: functional
# [1] = molecular target: Solute carrier family 2, facilitated glucose transporter member 1 (Homo sapiens) (UniProt P11166); test: ST_JUDE_LEISH: Cytotoxicity at 2uM final concentration against transgenic Leishmania Mexicana promastigotes LmGLUT1 that are glucose transport deficient and complemented with the human glucose transporter GLUT1. Activity is measured by DNA content using SYBR green in vitro
# Solute carrier family 2, facilitated glucose transporter member 1 (Homo sapiens), sequence (P11166 whole entry): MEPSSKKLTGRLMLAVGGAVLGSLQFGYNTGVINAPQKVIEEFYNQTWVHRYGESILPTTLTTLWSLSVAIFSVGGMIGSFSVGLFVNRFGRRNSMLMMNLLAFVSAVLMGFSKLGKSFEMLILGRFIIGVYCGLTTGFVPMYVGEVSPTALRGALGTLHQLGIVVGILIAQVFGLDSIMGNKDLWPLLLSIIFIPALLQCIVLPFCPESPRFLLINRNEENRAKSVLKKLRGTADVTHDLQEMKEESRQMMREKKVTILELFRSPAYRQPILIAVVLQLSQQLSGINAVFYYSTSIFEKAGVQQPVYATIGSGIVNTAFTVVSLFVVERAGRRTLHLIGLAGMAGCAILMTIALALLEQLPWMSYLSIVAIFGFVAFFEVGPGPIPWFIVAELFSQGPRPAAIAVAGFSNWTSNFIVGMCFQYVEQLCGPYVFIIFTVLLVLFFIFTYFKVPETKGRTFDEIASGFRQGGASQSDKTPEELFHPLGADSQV
# [2] = molecular target: Hexose transporter 1 (Plasmodium falciparum) (UniProt O97467); test: ST_JUDE_LEISH: Cytotoxicity at 2uM final concentration against transgenic Leishmania Mexicana promastigotes LmPfHT that are glucose transport deficient and complemented with the Plasmodium falciparum hexose transporter. Activity is measured by DNA content using SYBR green in vitro
# [3] = molecular target: Glucose transporter (Leishmania mexicana) (UniProt O61059); test: ST_JUDE_LEISH: Cytotoxicity at 2uM final concentration against transgenic Leishmania Mexicana promastigotes LmGT2 that are glucose transport deficient and complemented with the L. Mexicana glucose transporter 2. Activity is measured by DNA content using SYBR green in vitro
structure (smiles),measurement,setting,value
O=C(Nc1ccc(-c2nc3ccccc3[nH]2)cc1)C1CCCN(C2CCC2)C1 (stereo not drawn),inhibition,[1],19.8%
same,inhibition,[2],14.7%
same,inhibition,[3],8.04%
COCC(C)n1c(C)cc(C(=O)CSc2nnc(Nc3ccccc3)s2)c1C (stereo not drawn),inhibition,[1],1.18%
same,inhibition,[2],1.49%
same,inhibition,[3],-0.94%
CCN(Cc1ccc(-c2ccc(C(F)(F)F)cc2)cc1)C(=O)Cn1c(SCc2cccc(F)c2F)cc(=O)c2cc(CN3CCCCC3)ccc21,inhibition,[1],0.46%
same,inhibition,[2],0.7%
same,inhibition,[3],5.02%
COC(=O)COc1cc(C(=O)NCCCCN2CCC(c3ccc4c(c3OC)CCCC4)CC2)ccc1-c1ccc(Cl)cc1,inhibition,[1],3.39%
same,inhibition,[2],2.65%
same,inhibition,[3],1.4%
CC(C)N(CCOc1ccc2c(c1)N(C(=O)Nc1ccc(Cl)c(Cl)c1)CC2)C(C)C,inhibition,[1],-0.91%
same,inhibition,[2],0.27%
same,inhibition,[3],-4.18%
N=C(Nc1ccccc1)Nc1cccc(Cc2ccc([N+](=O)[O-])cc2)n1,inhibition,[1],5.43%
same,inhibition,[2],3.98%
same,inhibition,[3],0.1%
COc1ccc(Oc2ccccc2CNCC2CCN(CC3CCCCC3)CC2)cc1,inhibition,[1],6.31%
same,inhibition,[2],-1.98%
same,inhibition,[3],2.13%
COc1cc(C(=O)N2C(c3nccs3)C(C(=O)N(OC)C(C)c3ccccc3)CC2(CC(C)C)C(=O)OC(C)(C)C)ccc1C(C)(C)C (stereo not drawn),inhibition,[1],4.49%
same,inhibition,[2],3.71%
same,inhibition,[3],1.29%
Cc1cc(NC(=O)Nc2ccc(C(C)(C)C)cc2)c2ccccc2n1,inhibition,[1],1.18%
same,inhibition,[2],3.8%
same,inhibition,[3],-3.31%
CCCCCCc1cnc2nc(N)nc(N)c2c1C,inhibition,[1],10.8%
same,inhibition,[2],10%
same,inhibition,[3],10.3%
O=C(NC1CCN(Cc2ccccc2)CC1)c1cc(C(=O)NC2CCN(Cc3ccccc3)CC2)cc(C(=O)NC2CCN(Cc3ccccc3)CC2)c1,inhibition,[1],5.09%
same,inhibition,[2],4.78%
same,inhibition,[3],4.94%
